Shown are actives, neighbours in structure and some others; about 12% of the full set was active somewhere.
Sm TGR block: qHTS Assay for the Inhibitors of Schistosoma Mansoni Peroxiredoxins; Schistosoma mansoni thioredoxin glutathione reductase (TGR), Q962Y6; purified TGR, DTNB reduction, TNB absorbance 405 nm; Potency, µM (doses to about 114 µM), inactives show at the highest dose activity change, negative = inhibition, most hits filed as inhibitors; actives 3% (n = 360,000); AID 485364, 2010; further: on the % scale 0 is the no-effect control and ±100 the full control effect; nearly all actives have a fitted effect of over 60% in size
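First, TGR (20 nM dispensed) and NADPH were mixed with compound. Second, a 15 min room-temperature incubation followed. Third, further NADPH and then DTNB were added to start the reaction. Finally, TNB absorbance was monitored kinetically.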
SARS PLpro yeast: qHTS of Yeast-based Assay for SARS-CoV PLP | S. cerevisiae expressing SARS-CoV PLpro, growth rescue | Potency, µM (series often up to 32.9 µM), for inactives: at the top dose activity, positive = growth rescue, actives largely listed as activators | actives 0.19% (n = 330,000) | AID 485353, 2010; calls by dose curve; further: 0% is about no effect; nearly all actives have a fitted effect of over 55% in size
Pf growth 96h: Primary qHTS for delayed death inhibitors of the malarial parasite plastid, 96 hour incubation; actives 6.9% (n = 320,000); P. falciparum luciferase reporter growth, 96 h; Potency, µM (titrated, usually from 28.7 µM), for the others: top-dose activity change, negative = inhibition, actives largely listed as inhibitors; further: on the % scale 0 is the no-effect control and ±100 the full control effect
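Luminescence readout: decreased luciferase signal marks inhibited growth of reporter-expressing P. falciparum in infected red cells (2% hematocrit, 0.05% parasitemia final), exposed to compound two generations (96 h, 37 C, 5% CO2).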
Pf growth 48h: Primary qHTS for delayed death inhibitors of the malarial parasite plastid, 48 hour incubation; P. falciparum luciferase growth in erythrocytes, 48 h; AID 504832, 2011; actives 5.9% (n = 310,000); Potency, µM (series often up to 28.7 µM), inactives show at the top dose activity change, negative = inhibition, hits mostly inhibitors; further: on the % scale 0 is the no-effect control and ±100 the full control effect
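First compound was added to culture medium, then infected red cells at 0.1% parasitemia and 2% hematocrit (final). After incubation at 37 C under 5% CO2, luciferase detection reagent was dispensed and light output recorded.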
* hit, by the source's call; i = inactive; ? = inconclusive; · = not tested or not shown; [ ] = remark or other dose. Unless noted, the call rests on the fitted dose curve; in most records, active means well fitted curve in the direction sought with a large enough effect; inconclusive means small, poorly fitted or top-dose-only effect, or another doubt; inactive means no such curve, though single readings can be large; an effect the other way counts as inactive or inconclusive. Potency means the concentration at half of the fitted maximal effect.

SMILES	Sm TGR block	SARS PLpro yeast	Pf growth 96h	Pf growth 48h
O=C(NCc1ccco1)c1ccccc1NS(=O)(=O)c1ccc2c(c1)OCCO2	-34%	·	·	17µM*
O=c1c2ccccc2nc(N/N=C/c2ccc(O)cc2)n1O	-22%	-1%	3%	?
CN(C)S(=O)(=O)c1cc(NC(=O)CN2CCc3ccccc32)ccc1Cl	45µM*	-1%	-16%	?
O=C(CSc1nnc(CNC(=O)c2ccco2)o1)c1ccccc1	5%	-4%	4.1µM*	·
CCc1cccc(C)c1NC(=S)NCCc1c(C)[nH]c2ccc(C)cc12	-8%	28%	15µM*	?
COCCn1c(C)cc(O)c(C(c2ccccc2)N2CCC(C)CC2)c1=O (stereo unspecified)	22µM*	·	·	·
O=C1CCCc2c1cc(C(=O)Nc1ccc(Br)cn1)c(=O)n2-c1ccccc1	18µM*	-7%	39%	4.1µM*
COc1c(N2CCN[C@H](C)C2)c(F)cc2c(=O)c(C(=O)O)cn(C3CC3)c12	?	-10%	?	?
Cc1ccccc1-c1cc(C(=O)NCc2ccc3c(c2)OCO3)n(CC2CC(c3cccnc3)=NO2)n1 (stereo unspecified)	-19%	-1%	4.1µM*	?
COc1ccccc1NS(=O)(=O)c1cccc(C(=O)N/N=C/c2cn(-c3ccccc3)nc2-c2ccccc2)c1	16%	14%	2.9µM*	2.1µM*
COc1ccc(C(=O)COC(=O)/C=C/c2ccco2)cc1F	22µM*	4%	25%	-6%
CCCN(CCC)Cc1c(C(=O)N/N=C/c2c[nH]c3ccccc23)nnn1-c1nonc1N	0%	-3%	9.3µM*	5%
CCCOc1ccc(N2C(=O)CC(N(CCc3ccc(OC)c(OC)c3)C(=S)Nc3ccccc3)C2=O)cc1 (stereo unspecified)	-10%	-14%	?	2.1µM*
COc1ccccc1N1CCN(C(=O)CCS(=O)(=O)c2cc(Br)cc3c2N(C(=O)C2CC2)CC3)CC1	-9%	·	·	·
COc1ccc2c(CCNC(=O)CN3C(=O)c4ccccc4C3=O)c[nH]c2c1	-15%	-15%	18%	-4%
COc1ccc(S(=O)(=O)N(C)C)cc1NC(=O)c1ccc2c(c1)NC(=O)C(C)S2 (stereo unspecified)	-7%	-5%	5.2µM*	9.3µM*
CCOCCCNC(=O)C(NC(=O)C1CCC(C)CC1)C(C)C (stereo unspecified)	0%	·	·	·
CCOc1ccccc1NC(=O)c1ccc2c(Cl)c3c(nc2c1)CCC3	4%	·	·	·
Cc1sc2nc(SCc3ccccc3)n(Cc3ccco3)c(=O)c2c1C	-32%	0%	-28%	2%
Cc1cccc2c(C(=O)N3CCN(c4ccccc4)CC3)cc(-c3ccncc3)nc12	1%	-5%	?	8.3µM*
O=C(NCc1ccccc1)C1=C[C@H](c2csc3ccccc23)C[C@H](OCCCCO)O1	?	-4%	?	?
O=C(c1cc(COc2cccc(C(F)(F)F)c2)on1)N1C[C@@H]2CCC[C@H]1C2	8%	-5%	25%	?
CCN(CC)S(=O)(=O)c1cc(-c2nnc(Nc3ccc(OC)c(C(N)=O)c3)c3ccccc23)ccc1C	4%	·	·	·
Cc1ccc(OCCNC(=O)CCNS(=O)(=O)c2ccc3ccccc3c2)cc1	-23%	0%	-4%	?
COc1ccc(-c2noc(CSc3nnc(C)n3-c3ccc(F)cc3)n2)cc1	0%	·	·	·
SMILES	Sm TGR block	SARS PLpro yeast	Pf growth 96h	Pf growth 48h
Cc1cc2c(cc1C)N(C(=O)CSC1=NCCS1)C(C)(C)c1ssc(=S)c1-2	8%	-7%	2.6µM*	6.6µM*
CN1CCN(CC#Cc2ccccc2)CC1CCO (stereo unspecified)	-21%	-9%	4.1µM*	1%
CCOC(=O)c1cc(-c2ccc(C)cc2)n(CC(=O)Nc2ccc(OC)c(Cl)c2)c1C	1%	·	·	·
CC[C@H](C)[C@@H](C(=O)NCCCCCCCCCCC(=O)N1CCNCC1)n1cc(CCCCN=C(N)N)nn1	?	4%	2.3µM*	2.9µM*
Cc1oc2cc3oc(=O)c(CCC(=O)NCCCn4ccnc4)c(C)c3cc2c1C	2%	-1%	?	1%
CC(C)(C)C(=O)c1cn(CC(=O)NCc2ccc3c(c2)OCO3)c2ccccc12	6%	-4%	?	·
Cc1cc(S(=O)(=O)Nc2ccc(C(=O)O)cc2)c(C)c(S(=O)(=O)c2ccc(Cl)cc2)c1	0%	·	·	·
CCCCNC(=O)CN1C(=O)c2cccnc2Sc2ccccc21	-1%	·	·	·
CCOC(=O)C1=CCC2c3c(c4ccccc4n3C)C(=O)C1N2C(=O)OC(C)(C)C (stereo unspecified)	-11%	-9%	?	8.3µM*
COc1cc(CN2CCN(CCCc3ccccc3)C(CCO)C2)cc(OC)c1O (stereo unspecified)	20µM*	-5%	-65%	-6%
CCc1noc(C)c1C(=O)Nc1ccc(Cl)c(S(=O)(=O)N2CCCCC2)c1	1%	1%	?	9.3µM*
CC(C)(C)c1csc(NNC(=O)c2ccc(Br)cc2)n1	17%	-23%	?	2.9µM*
COc1cc(C(=O)CC2(O)C(=O)N(Cc3ccccc3Cl)c3ccccc32)cc(OC)c1OC (stereo unspecified)	2%	·	·	·
COc1ccc(OC)c(NC(=O)c2c(NCc3ccc(OC)c(OC)c3)sc3c2CCC3)c1	-5%	·	·	·
COCCCNC(=S)NNC(=O)Cn1nc(C)c(Br)c1C	4%	21%	9.3µM*	26%
O=C(O)c1ccc2c(=O)n3c(nc2c1)/C(=C/c1cccc(O)c1)CC3	2%	1%	-24%	·
O=[N+]([O-])c1cccc(Nc2nc(Cl)nc(Cl)n2)c1	-1%	1%	12µM*	49%
COc1ccccc1C1C(C(=O)c2cc3ccccc3o2)=C(O)C(=O)N1CCN1CCOCC1 (stereo unspecified)	40µM*	-3%	?	·
CCN1CCN(C2=C(NS(=O)(=O)c3ccccc3)C(=O)c3ccccc3C2=O)CC1	?	-2%	2.9µM*	5.9µM*
Cc1c(Cl)cccc1-n1ncc(C(=O)Nc2ccc(Br)cc2F)c1C1CCNCC1	-10%	·	·	·
COC(=O)c1ccc(Cl)cc1NC(=O)N1CC(C)Oc2ccccc21 (stereo unspecified)	1%	·	·	·
CCOC(=O)C1CCN(C(c2ccccn2)c2c(C)[nH]c3ccccc23)CC1 (stereo unspecified)	0.28µM*	4%	·	2%
COc1ccc(CCNC(=O)c2ccccc2NC(=O)CN2CCN(c3ccccc3O)CC2)cc1	-1%	5%	7.4µM*	10µM*
CSc1ncc(CN2CCc3c([nH]c4ccccc34)C2C(C)(C)C)cn1 (stereo unspecified)	?	-4%	-26%	?
COc1ccc(NC(=O)C2CC(=O)N(Cc3ccco3)C2)cc1Cl (stereo unspecified)	?	-3%	26%	-15%
CCn1c(=O)cc(SCC(=O)NCc2ccco2)c2ccccc21	-1%	10%	?	6%
